± gives the standard deviation of the averaged measurements.

The subject of the assay is SW480. Put plainly: TCF/Wnt firefly luciferase reporter signal relative to plate median (fraction of plate median); higher = higher Wnt reporter signal. The note with it: 5 µM; treatment time 24 h; reporter: 7TFP. In a few lines: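 Colorectal cancer cell lines stably carrying lentiviral TCF/Wnt firefly luciferase reporters (7TFP or TCF4/Wnt) were plated in 384-well plates and, 24 h later, given library compounds at a final 5 µM for 24 h. Firefly luciferase or CellTiterGlo luminescence was read on parallel plates with a Tecan F500 reader. Each well's signal was normalised to the plate median in webcellHTS2 (additive, without log transformation). Values are the mean of two independent replicates.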
Regarding `CC(=O)N[C@@H](CC(=O)N[C@@H](CCC(=O)O)C(=O)O)C(=O)O`, the “TCF/Wnt firefly luciferase reporter signal” value was found to be 0.988 ± 0.032.

Turning to `COc1c(N2CCNC(C)C2)c(F)cc2c(=O)c(C(=O)O)cn(C3CC3)c12` (centres undefined), the “TCF/Wnt firefly luciferase reporter signal” value was determined as 0.906 ± 0.041.

`CCCCCCCCCCCC[C@H](O)[C@@H]1CC[C@@H]([C@@H](O)CCCCCCCC(=O)CC[C@@H](O)CC2=C[C@H](C)OC2=O)O1` [annocherin]: the “TCF/Wnt firefly luciferase reporter signal” value stood at 0.855 ± 0.32.

On to `COc1ccc(C(=O)c2ccc(O)cc2)c(O)c1O`, for which the “TCF/Wnt firefly luciferase reporter signal” value was 1.06 ± 0.057.

Take `O=C(O)c1cc2cc(F)ccc2[nH]1`: the “TCF/Wnt firefly luciferase reporter signal” value came to 1.08 ± 0.085.

As to `O=C(CCc1ccc(O)cc1)c1c(O)cc(O)cc1O[C@@H]1OC(CO)[C@@H](O)[C@@H](O)C1O` (some centres undefined), the “TCF/Wnt firefly luciferase reporter signal” value came to 1.06 ± 0.092.

Regarding `CC(=O)/C(=C\c1ccccc1)CC(=O)O`, the “TCF/Wnt firefly luciferase reporter signal” value was determined as 0.996 ± 0.02.

Regarding `CCN(CC)CCCC(C)Nc1ccnc2cc(Cl)ccc12` (centres undefined), the “TCF/Wnt firefly luciferase reporter signal” value is 1.045 ± 0.0071.

Regarding `CCCc1cc(=O)[nH]c(=S)[nH]1`, the “TCF/Wnt firefly luciferase reporter signal” value amounted to 1.02 ± 0.028.

For the compound `CC(C(=O)O)c1ccc(N2Cc3ccccc3C2=O)cc1` (centres undefined), the “TCF/Wnt firefly luciferase reporter signal” value worked out at 1.05 ± 0.064.

Turning to `CN(C)C(=O)C(CCN1CCC(O)(c2ccc(Cl)cc2)CC1)(c1ccccc1)c1ccccc1`, the “TCF/Wnt firefly luciferase reporter signal” value is 0.816 ± 0.16.

For `C[C@H](CCC(=O)O)[C@H]1CC[C@H]2[C@@H]3CC[C@@H]4C[C@H](O)CC[C@]4(C)[C@H]3C[C@H](O)[C@]12C`, the “TCF/Wnt firefly luciferase reporter signal” value worked out at 1.01 ± 0.053.

`CC(=O)O[C@@H]1C[C@@]2(C)C(CC[C@@H]2C(C)=O)C2CCC3=CC(=O)CC[C@]3(C)C21` (some centres undefined): the “TCF/Wnt firefly luciferase reporter signal” value was determined as 0.965 ± 0.033.

As for `COc1cccc(/C=C/C(=O)O)c1C(C)C`, the “TCF/Wnt firefly luciferase reporter signal” value came to 1.03 ± 0.17.

As to `Nc1ncn([C@@H]2O[C@H](CO)[C@@H](O)[C@H]2O)c(=O)n1`, the “TCF/Wnt firefly luciferase reporter signal” value is 1.085 ± 0.0071.

For `CCCCCCCC/C=C/CCCCCCCCOP(=O)([O-])OCC[N+](C)(C)C`, the “TCF/Wnt firefly luciferase reporter signal” value amounted to 0.982 ± 0.018.

On to `CCC(=O)OCC(=O)[C@@]1(OC(=O)CC)[C@H](C)CC2C3C([C@@H](O)C[C@@]21C)[C@@]1(C)C=CC(=O)C=C1C[C@H]3Cl` (some centres undefined), for which the “TCF/Wnt firefly luciferase reporter signal” value was 0.926 ± 0.049.

Consider `COc1cccc2c1CCC1=CC(=O)CC[C@@]12C`, for which the “TCF/Wnt firefly luciferase reporter signal” value was 0.967 ± 0.1.

Regarding `CCn1nc(C(=O)O)c(=O)c2cc3c(cc21)OCO3`, the “TCF/Wnt firefly luciferase reporter signal” value came to 0.875 ± 0.14.

Consider `O=C(O)c1cn(-c2ccc(F)cc2)c2cc(N3CCNCC3)c(F)cc2c1=O`, for which the “TCF/Wnt firefly luciferase reporter signal” value came out at 1.06 ± 0.1.

Take `O=C(O)C(S)C(S)C(=O)O` (centres undefined): the “TCF/Wnt firefly luciferase reporter signal” value was determined as 1.004 ± 0.0078.

For the compound `CCOc1ccc(NC(C)=O)cc1`, the “TCF/Wnt firefly luciferase reporter signal” value worked out at 1.06 ± 0.05.

Take `O=C(Oc1cccc2cccnc12)c1ccccc1`: the “TCF/Wnt firefly luciferase reporter signal” value was found to be 0.871 ± 0.025.

Regarding `CC(C)=CCc1c(O)cc(C)oc1=O`, the “TCF/Wnt firefly luciferase reporter signal” value was 1.03 ± 0.071.

`O=C(O)COCCN1CCN(C(c2ccccc2)c2ccc(Cl)cc2)CC1` (centres undefined): the “TCF/Wnt firefly luciferase reporter signal” value stood at 0.915 ± 0.033.

With `O=C1C=C2CC3(O)COc4cc(O)ccc4C3=C2C=C1O` (centres undefined), the “TCF/Wnt firefly luciferase reporter signal” value turned out to be 1.02.

With `CC(C(=O)O)c1cccc(C(=O)c2ccccc2)c1` (centres undefined), the “TCF/Wnt firefly luciferase reporter signal” value is 1.03 ± 0.014.

As for `CC(C)c1c(O)c(-c2cc3c(c(C(C)C)c2O)CCC2C(C)(C)CCC[C@]32C)cc2c1CCC1C(C)(C)CCC[C@]21C` (some centres undefined), the “TCF/Wnt firefly luciferase reporter signal” value came out at 1.09 ± 0.014.

With `O=C1CN2Cc3c(ccc(Cl)c3Cl)N=C2N1`, the “TCF/Wnt firefly luciferase reporter signal” value turned out to be 0.98 ± 0.13.

For `CC#C[C@]1(O)CC[C@H]2[C@@H]3CCC4=CC(=O)CCC4=C3[C@@H](c3ccc(N(C)C)cc3)C[C@@]21C`, the “TCF/Wnt firefly luciferase reporter signal” value amounted to 1.01 ± 0.063.

Regarding `CCCc1nc2c(C)cc(-c3nc4ccccc4n3C)cc2n1Cc1ccc(-c2ccccc2C(=O)O)cc1`, the “TCF/Wnt firefly luciferase reporter signal” value came out at 1 ± 0.021.

Take `COC(=O)C[C@H]1C(C)(C)[C@@H](OC(C)=O)[C@@H]2CC3=C4CC(=O)O[C@@H](c5ccoc5)[C@]4(C)CC[C@@H]3[C@@]1(C)C2=O`: the “TCF/Wnt firefly luciferase reporter signal” value turned out to be 0.95 ± 0.041.

`CC(C)NCC(O)COc1cccc2ccccc12` (centres undefined): the “TCF/Wnt firefly luciferase reporter signal” value is 0.9935 ± 0.0092.

Consider `COc1cc2c(cc1-c1coc3c4c(c(OC)cc3c1=O)OC(C)(C)C=C4)OCO2`, for which the “TCF/Wnt firefly luciferase reporter signal” value is 0.938 ± 0.0099.

Turning to `CC(C)=CCc1c(O)cc2oc(C)cc(=O)c2c1O`, the “TCF/Wnt firefly luciferase reporter signal” value was found to be 0.943 ± 0.095.

On to `CC(C)NC[C@@H](O)COc1cccc2ccccc12`, for which the “TCF/Wnt firefly luciferase reporter signal” value was determined as 1.01 ± 0.05.

In the case of `CCOC(=O)[N-]c1c[n+](N2CCOCC2)no1`, the “TCF/Wnt firefly luciferase reporter signal” value turned out to be 1.11 ± 0.078.

Take `COc1ccc2c(c1)O[C@@H]1COc3cc(OC)c(OC)cc3[C@@H]1C2=O`: the “TCF/Wnt firefly luciferase reporter signal” value came out at 0.777 ± 0.046.

With `C[C@H](N)CO`, the “TCF/Wnt firefly luciferase reporter signal” value is 1.12 ± 0.092.

For the origin of these results see the supplement of paper PMC6522484.
